Screens as filed in PubChem.
Rows were chosen to be rich in hits. Some 0.4% of all compounds tested hit in one or more screens of this group.
EPAC2 antagonist = antagonists of human EPAC2; EPAC2 GEF exchange of Rap1B-BODIPY-GDP, fluorescence; Potency, µM (highest dose often 114 µM), inactives show at the highest dose activity, negative = inhibition, actives largely listed as inhibitors; Q8WZA2; AID 720708; actives 0.18% (n = 360,000); also: potency is read from the fitted curve at half-maximal effect; % is scaled to controls: 0 for no effect and ±100 for the full control effect; nearly all actives have a fitted effect of over 45% in size
TRPML1 inh = blocks the human TRPML1 channel; TRPML1-inducible cells, Ca2+ dye fluorescence, FDSS; stronger effect = lower value; inhibition of EC80 agonist-evoked calcium signal; AID 624415; actives 0.02% (n = 390,000); activity change, negative = inhibition, % (concentration not given with the values); in the data active = activity change below about -50%; inconclusive = between about -30% and that limit;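 also: stimulus is agonist 54-4 at its EC80 concentration; % is scaled to controls: 0 for no effect and ±100 for the full control effect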
Target sequence (Q9GZU1 whole entry, looked up): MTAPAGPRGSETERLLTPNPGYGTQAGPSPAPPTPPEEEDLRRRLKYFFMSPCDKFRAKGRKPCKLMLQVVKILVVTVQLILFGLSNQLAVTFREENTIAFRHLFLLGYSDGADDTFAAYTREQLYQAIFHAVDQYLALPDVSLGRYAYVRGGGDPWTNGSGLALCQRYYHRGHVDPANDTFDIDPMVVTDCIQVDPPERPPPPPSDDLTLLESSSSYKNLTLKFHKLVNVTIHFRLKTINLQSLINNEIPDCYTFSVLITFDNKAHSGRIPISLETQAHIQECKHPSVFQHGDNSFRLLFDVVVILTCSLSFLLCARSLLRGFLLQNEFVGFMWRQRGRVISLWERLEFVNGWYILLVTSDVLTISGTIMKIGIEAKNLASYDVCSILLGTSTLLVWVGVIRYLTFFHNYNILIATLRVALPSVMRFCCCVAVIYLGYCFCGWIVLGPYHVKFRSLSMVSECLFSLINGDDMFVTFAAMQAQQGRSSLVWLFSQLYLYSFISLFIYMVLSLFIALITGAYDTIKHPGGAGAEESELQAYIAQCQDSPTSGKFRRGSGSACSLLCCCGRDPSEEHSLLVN
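Tet-induced TRPML1-DL cells loaded with Ca8 no-wash calcium dye were read kinetically on FDSS. Compound addition was followed by EC80 agonist 54-4 (4 uM final); inhibition was read over 110 s.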
EPAC1 agonist = agonists of human EPAC1 | O95398 | EPAC1 agonist qHTS, biochemical assay; response scale: 100% = response to 6.5 mM cAMP | Potency, µM (top dose mostly 154 µM), for the others: top-dose activation, hits mostly activators | actives 0.073% (n = 360,000); also: potency is read from the fitted curve at half-maximal effect; nearly all actives have a fitted effect of over 60% in size
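EPAC1 100 nM, Rap1B–BODIPY-GDP 250 nM, unlabeled GDP 50 uM; compound titration; 5 min RT; kinetic read ex480/em540 at 5-min intervals ×30 min; data normalized to 6.5 mM cAMP agonist control.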
EPAC1 antagonist = blocks human EPAC1 exchange factor. Potency, µM (doses to about 115 µM), without a hit: at the top dose activity change, negative = inhibition, actives largely listed as inhibitors. EPAC1 GEF assay, Rap1b-BODIPY-GDP exchange fluorescence. actives 0.14% (n = 360,000);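 also: potency is read from the fitted curve at half-maximal effect; plate controls were vehicle for no effect and positive control for full effect; nearly all actives have a fitted effect of over 50% in size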
EPAC2 agonist = agonists of human EPAC2 (RAPGEF4); Q8WZA2; EPAC2 activation, biochemical qHTS; response scale: 100% = 6.5 mM cAMP response; Potency, µM (doses to about 154 µM), for inactives: top-dose activation, usual class: activators; actives 0.079% (n = 360,000); AID 720711; also: potency is read from the fitted curve at half-maximal effect; nearly all actives have a fitted effect of over 50% in size
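Nucleotide exchange monitored as fluorescence drop when BODIPY-GDP leaves Rap1B. Reaction: 100 nM EPAC2, 250 nM RAP1B-BODIPY-GDP, 50 uM GDP, room temperature, kinetic read over 30 min. Activity expressed relative to 6.5 mM cAMP.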
TRPML1 agonist = human mucolipin-1 channel agonism. Q9GZU1. TRPML1-expressing cells, Ca2+ dye fluorescence, FDSS. activation, % (concentration not given with the values). actives 0.12% (n = 410,000). AID 624414; in the data active = activation above about 50%; inconclusive = mostly about 30% to 49%; also: 0% is about no effect
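Tetracycline-induced TRPML1-DL cells are seeded and incubated overnight before loading with a no-wash Ca2+ dye and quencher. Agonist activity is taken from the 110 s fluorescence read following compound pin-transfer on an FDSS, before EC80 54-4 challenge.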
* hit, by the source's call; ? = inconclusive; . = no result shown. Unless noted, calls follow the shape of the dose curve; as a rule, active = well fitted curve in the direction sought with a large enough effect; inconclusive = small, poorly fitted or top-dose-only effect, or another doubt; inactive = no such curve, though single readings can be large; an effect the other way counts as inactive or inconclusive.

SMILES	EPAC2 antagonist	TRPML1 inh	EPAC1 agonist	EPAC1 antagonist	EPAC2 agonist	TRPML1 agonist
Clc1cccc[n+]1CCc1ccccc1	.	.	.	.	.	-1
CC1CCN(C(=O)c2cnn(-c3cccc(Cl)c3)c2C2CCN(C(=O)OC(C)(C)C)CC2)CC1	.	0	.	.	.	0
O=C(O)c1cccc(S(=O)(=O)Nc2ccc([N+](=O)[O-])cc2O)c1	0%	12	-2%	-8%	6%	0
O=C(O)CN1C(=O)/C(=C\c2cccc(OCc3ccccc3F)c2)SC1=S	89µM*	-21	6%	?	0%	-1
O=C(O)CN1C(=O)/C(=C\c2cccc(OCc3ccc(F)cc3)c2)SC1=S	?	-8	-2%	-24%	-6%	1
CCN1/C(=C/c2ccc3cccc(C)c3[n+]2CC)Sc2ccccc21	-3%	-11	-24%	-15%	-13%	58*
CC1=CCC[C@@H]2[C@@](C)(CC/C(C)=C/C(=O)O)[C@H](C)CC[C@@]12C	32µM*	10	-19%	?	-9%	0
O=c1c2ccccc2nc(/C=C/c2cccnc2)n1CCc1ccccc1	5%	9	-5%	79µM*	6%	1
O=C(CSc1cn(CC(=O)N2CCOCC2)c2ccccc12)Nc1ccccc1F	.	3	.	.	.	0
COc1ccc(C(=O)c2ccc(Cl)cc2)c2ccccc12	?	-24	12%	-10%	10%	1
Cc1ccc(C(=O)NC(=S)NNC(=O)c2ccccc2)cc1	-1%	-14	4%	-26%	6%	69*
COc1ccc(/C=C(\C)C(=O)NO)cc1	.	.	.	.	.	0
C=Cc1ccc(Cn2nc(-c3ccccc3)ccc2=O)cc1	22µM*	-11	8%	-7%	3%	1
CCN(CC)c1ccc2cc(-c3nnc(Nc4ccc(C)cc4)s3)c(=O)oc2c1	.	-28	.	.	.	67*
CC(C)(C)n1ncc2c(=O)n(Cc3c(Cl)cccc3Cl)cnc21	.	-3	.	.	.	2
Cc1ccccc1CN1[C@H]2CCCC[C@@H]2OCCS1(=O)=O	.	.	.	.	.	-1
COc1cc2c(cc1OC)/C(=C/c1ccc(N(C)C)cc1)C=C2	.	.	.	.	.	1
CC(C)C[C@H]1CN=C(Nc2ccccc2)N1CCc1cccc(F)c1	11%	9	8%	-12%	2%	80*
O=C(O)CCN1C(=O)/C(=C\c2cccc(Oc3ccccc3)c2)SC1=S	79µM*	2	3%	?	8%	-1
Cc1cnc2ccccc2c1/C=C/c1ccc(N)cc1	.	.	.	.	.	0
CC(=O)Oc1c(Sc2ccccc2[N+](=O)[O-])c(C)nn1C(C)(C)C	50µM*	12	10%	?	8%	0
COc1ccccc1/C=c1/[nH]c(=O)/c(=C\c2ccccc2OC)[nH]c1=O	.	.	.	.	.	0
Cc1ccc(C)c(N2CCN(C(=O)c3cnn(C(C)(C)C)c3C3CCN(C(=O)OC(C)(C)C)CC3)CC2)c1	.	-26	.	.	.	51*
O=C1C(=C(O)c2ccccc2)C(=O)c2ccccc21	0%	-8	6%	-3%	15%	1
CCN(CC)c1ccc2c(C)c(Cl)c(=O)oc2c1	?	-5	6%	-18%	4%	3
SMILES	EPAC2 antagonist	TRPML1 inh	EPAC1 agonist	EPAC1 antagonist	EPAC2 agonist	TRPML1 agonist
CC[n+]1ccc(/C=C/c2c[nH]c3ccccc23)cc1	45%	-29	?	52%	100µM*	6
O=[N+]([O-])c1ccc(O/N=[N+](\[O-])N2CCN(c3ccccc3)CC2)c([N+](=O)[O-])c1	.	45	.	.	.	1
CC(C)(C)n1ncc2c(=O)n(Cc3c(F)ccc(F)c3Cl)cnc21	.	-5	.	.	.	3
CCn1c2ccccc2c2cc(NC(=O)c3ccc(=O)oc3)ccc21	25%	-4	19%	12%	100µM*	6
O=C(Nc1nnc(-c2ccc(Cl)cc2)o1)Nc1ccccc1Cl	3%	8	8%	2%	7%	1
CCOc1ccc(S(=O)(=O)N2CN(c3cccc(C(C)=O)c3)c3nc4ccccc4nc32)cc1	-7%	-21	-2%	-23%	6%	64*
